Measurements: PubChem BioAssay (NCI)
The panel holds about 79,000 compounds, 15% with a hit somewhere; the sample as a whole holds those more often. A number with no mark means an inactive call. Active and inactive are the calls of the source. Rule as the data show it: active = growth inhibition above about 70%; inactive = the rest.

Tests used:
[1] = NCI Yeast Anticancer Drug Screen. Data for the rad50 strain (AID 155);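 also: 0% = growth of vehicle-only cultures of the same strain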; conditions: S. cerevisiae rad50 strain growth inhibition; at 50.0 µM; active compounds read high
In short: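 Relative growth inhibition (compound vs vehicle) was measured in yeast with a defined repair-gene alteration.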

[2] = NCI Yeast Anticancer Drug Screen. Data for the mec2-1 strain (AID 157); conditions: S. cerevisiae mec2-1 strain, at 50.0 µM, active compounds read high
In short: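 Strain: mec2-1 (DNA repair/cell cycle alteration). Compound exposure, then growth measured; inhibition expressed relative to vehicle.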

[3] = NCI Yeast Anticancer Drug Screen. Data for the sgs1 mgt1 strain (AID 161);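 also: 0% = growth of cultures given vehicle only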; conditions: S. cerevisiae sgs1 mgt1 strain, at 50.0 µM, active compounds read high
In short: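 Mutant yeast exposed to compound; growth scored against vehicle-only wells.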

[4] = NCI Yeast Anticancer Drug Screen. Data for the cln2 rad14 strain (AID 165);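 also: 0% = growth equal to vehicle treated cultures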; conditions: S. cerevisiae cln2 rad14 strain, at 50.0 µM, active compounds read high
In short: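 Compounds are applied to the cln2 rad14 yeast strain, and growth is then compared with that of vehicle-treated cultures to give inhibition.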

[5] = NCI Yeast Anticancer Drug Screen. Data for the bub3 strain (AID 167); conditions: S. cerevisiae bub3 mutant strain, at 50.0 µM, active compounds read high
In short: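 Screening used yeast with an engineered genetic alteration affecting cell cycle control. Compound-exposed cultures were compared with vehicle cultures, and reduced growth was taken as inhibition.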

[6] = NCI Yeast Anticancer Drug Screen. Data for the mlh1 rad18 strain (AID 175); conditions: S. cerevisiae mlh1 rad18 strain growth inhibition; at 50.0 µM; active compounds read high
In short: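 Read-out is yeast growth inhibition, calculated against vehicle-only controls. The compound was applied to a strain engineered with DNA damage repair alterations.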

SMILES | growth inhibition [1] | growth inhibition [2] | growth inhibition [3] | growth inhibition [4] | growth inhibition [5] | growth inhibition [6]
Nc1ccc([N+](=O)[O-])cc1F | -18.6% | -9.05% | -9.85% | -20.9% | 3.95% | -0.95%
CC(C)[C@@H](C)[C@@]1(C)C[C@@H]1[C@@H](C)[C@H]1CC[C@@H]([C@@H]2CC=C3C[C@@H](O)CC[C@]3(C)C2=O)[C@]1(C)CCO | 13.9% | 9.65% | 19.3% | -17.9% | -7.35% | -3.35%
O=C(Nc1ccc(Cl)cc1C(F)(F)F)C(=O)Nn1c(=S)[nH]c2ccccc2c1=O | -5.9% | -15.2% | 8.5% | -2.7% | -1.1% | 18.9%
COc1cc(/C=N/NC2=NCCCN2)ccc1O | 28.7% | 13.2% | 7.75% | -16.2% | 0.7% | 17.4%
CCCCS(=O)(=O)CCCC | 18.5% | 0.9% | -10.2% | 0.6% | -1.3% | 22.9%
CC(C)=CCC/C(C)=C/CO | -48.8% | -27.8% | -3.55% | 35.1% | -47.8% | -14.2%
COc1cc2c(cc1OC)C1CC(CC(N)=O)(C(N)=O)CCN1CC2 (stereo not drawn) | 2.35% | 16.6% | 14.6% | -49.5% | 1.5% | 17.5%
CC1(C)OC(=O)C(=Cc2ccc(O)cc2)C(=O)O1 | -20.9% | -9.45% | -34.5% | -4.6% | -21.5% | -34.3%
CC(C)(C)c1cc(Br)c(O)c(CN(Cc2cc(C(C)(C)C)cc(Br)c2O)C2CCCCC2)c1 | 16.1% | -24.9% | -34.2% | -14.2% | -35.2% | 1.35%
Oc1ccc(CCC2CCNCC2)cc1 | 7.75% | 23.4% | 7.7% | -27.2% | -11.1% | -30.1%
CC(=O)OCC1OC(Oc2ccccc2)C(OC(C)=O)C(OC(C)=O)C1OC(C)=O (stereo not drawn) | -3.4% | -5.3% | -0.05% | 12.4% | -4.1% | -10.7%
O=[N+]([O-])c1ccc2[nH]ncc2c1 | 19.2% | -8.05% | 0.35% | -3.15% | 8.45% | 13.7%
O=C1Nc2ccccc2C1=Nc1cccc2ncccc12 | 3.35% | -7.75% | -11.1% | -4.5% | 8.7% | 15.4%
C/C=C/Cc1ccccc1O | 7.1% | -3.4% | -5.05% | -6.4% | -9.2% | -1.1%
Nc1ccn(CC(=O)c2ccc(Cl)s2)c(=O)n1 | -1% | 10.8% | 6.9% | -5.1% | 2.15% | 6.3%
O=C(/C=C/c1ccccc1)CC1OC(=O)c2ccccc21 (stereo not drawn) | 14.3% | -15.9% | 10.3% | 23.1% | 3.15% | -20.9%
CNC(=O)c1cccc([N+](=O)[O-])c1 | 32.1% | 19.8% | 21.7% | -31.2% | 7.25% | 30.2%
CCCS(=O)(=O)CCC(=O)c1cccs1 | -0.05% | -12.1% | -8.4% | -19% | -1.85% | 5.95%
O=C(Nc1ccc(Br)cc1)Oc1ccc(Cl)cc1C(=O)c1ccccc1 | 38% | 8.5% | 19.1% | 29.5% | 41.8% | 20.5%

SMILES | growth inhibition [1] | growth inhibition [2] | growth inhibition [3] | growth inhibition [4] | growth inhibition [5] | growth inhibition [6]
CCOC(=O)C1C(=O)CC(=O)C(C(=O)OCC)C1C1CC=CCC1 (stereo not drawn) | 51% | 69.5% | 78.5% (active) | 38.7% | 70.7% (active) | 78.5% (active)
CSc1ccc(C(=NO)c2ccc(SC)cc2)cc1 | -11.4% | 17.8% | -1.3% | -0.85% | -8.5% | -11.7%
O=C1NC(C(=O)O)CC1O (stereo not drawn) | 4.1% | 23.9% | 5.05% | 14.2% | 17.9% | 17.6%
COC12CC3C4CCC5CC(O)CCC5(C)C4CCC3(C)C1C(C)C1(CCC(C)CO1)O2 (stereo not drawn) | 33.6% | 8.7% | 13.1% | 19.8% | 1.05% | -0.4%
O=C(NNC(=S)NCc1ccccc1)C12CC3CC(CC(C3)C1)C2 | -35.6% | -10.3% | -4.2% | 2.55% | 15.5% | -5.9%
CCCOC(=O)c1ccc(C(C)C)cc1 | 1.1% | 0.8% | -5.3% | 3.7% | 2.25% | -1%
COc1cc(C2OC[C@@H]3C(=O)OC[C@H]23)cc(O)c1OC (stereo partly drawn) | 3.35% | -1.6% | -33.1% | -13.3% | -38.8% | -23.7%
CCN(CC)CCCC(C)NC1CCCc2cc3c(cc21)C(=O)c1ccccc1C3=O (stereo not drawn) | 34% | 13.8% | 38.1% | 14.9% | -4.5% | 33.1%
CCCCCCCCCCCC(=O)O (tested in a mixture with another compound) | -15.7% | 7.5% | -41.6% | -39.9% | -32.6% | -13.5%
CSc1ccccc1C(C)(C)O | 24.6% | -2.55% | 3.35% | -29.8% | -1.4% | 26.4%
Cc1ccc(S(=O)(=O)/N=C2\CCN(S(=O)(=O)c3ccccc3)N2S(=O)(=O)c2ccc(C)cc2)cc1 | 17.6% | 15.5% | 14.3% | 9.85% | 11.8% | 46.5%
CCNCCNC(=O)c1ccc(I)cc1 | -33.9% | -7.2% | -4.2% | 6.65% | -14.8% | -10.8%
CCCCCC1=CC(=O)C=C(OC)C12C(=O)Oc1cc(O)c(C(=O)O)c(CCCCC)c12 (stereo not drawn) | 32.4% | 37% | 28.2% | 48.4% | 18.6% | 33.8%
O=C(O)C(CCOc1ccccc1)CCOc1ccccc1 | 0.7% | -15.2% | 3.5% | -10.4% | -9.15% | -26.3%
Cc1cc2nc(CC(O)c3nc4cc(C)c(C)cc4[nH]3)[nH]c2cc1C (stereo not drawn) | 6.9% | -12.9% | -5.1% | 5.1% | -4.9% | 5.8%
Cc1cncc(C)c1 | 17.6% | -22.1% | 5.6% | -6.85% | 7.2% | 8.5%
COc1nc(N)c(C(=O)CCl)c(=O)n1C | 3.35% | -7.5% | 6.5% | 0.35% | -20.6% | 16.5%
COC(=O)[C@@H]1CON(Cc2ccccc2)C1CC1(C)OCCO1 (stereo partly drawn) | 0.85% | -7.3% | 23.8% | 0.6% | 7.35% | 8.45%
CCCCC/C(C)=C\CBr | -7.65% | -2.65% | -7.1% | -22.9% | -10.6% | -3%
